This is an account of results in PubChem BioAssay (Tox21).

Where “and” joins values, the source holds several entries; their conditions need not be identical. Equal entries are not always repeated. Inconclusive results are not listed. More than one record can exist for a structure, and the calls need not agree. Calls of active or inactive are those of the source. Unless noted, calls follow the shape of the dose curve; as a rule, active = well fitted curve in the direction sought with a large enough effect in the repeat runs; inconclusive = weak or mixed curves; inactive = no such curve, though single readings can be large; an effect the other way counts as inactive or inconclusive.

The nature of assay [1]: qHTS assay to identify small molecule antagonists of the estrogen receptor alpha (ER-alpha) signaling pathway using the BG1 cell line in the presence of 0.1 nM 17-beta-estradiol - cell viability counter screen (AID 1259241). Also: nearly all actives have a fitted effect of over 40% in size. In outline: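 In this screen, hormone-deprived VM7Luc4E2 cells were seeded at 4,000 per well, dosed with compound and 0.1 nM estradiol final, and incubated 22 hr at 37C and 5% CO2; fluorogenic live-cell protease signal reported viability.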

Assay [2] is described as follows: qHTS assay to identify small molecule antagonists of the androgen receptor (AR) signaling pathway using the MDA cell line in the presence of 0.5 nM R1881 - cell viability counter screen (AID 1259242). Also: nearly all actives have a fitted effect of over 45% in size. In outline:
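Cytotoxicity toward MDA-kb2 cells is measured by CellTiter-Fluor live-cell protease fluorescence after 16 hr compound exposure at 37C in the presence of 0.5 nM R1881 stimulator.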

The target in assay [3] is Estrogen receptor (Homo sapiens) (UniProt P03372). The assay is described as follows: qHTS assay to identify small molecule antagonists of the estrogen receptor alpha (ER-alpha) signaling pathway using the BG1 cell line in the presence of 0.1 nM 17-beta-estradiol (AID 1259244). Also: nearly all actives have a fitted effect of over 50% in size. In outline: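 After 5 days in hormone-depleted medium (charcoal-stripped serum, no phenol red), VM7Luc4E2 cells were seeded, incubated 24 h, then co-treated with compound and 0.1 nM (final) estradiol for 22 h before luminescence detection.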

The nature of assay [4]: qHTS assay to identify small molecule phospholipidosis (PLD) inducers (AID 1259344; active = well fitted curve in the direction sought with a large enough effect; an effect the other way counts as inactive or inconclusive). The gist of the method: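 HepG2 cells, 900/well, treated with compound plus LipidTOX Red for 24 h at 37 C; amiodarone positive and DMSO negative controls. Fixed with paraformaldehyde/Hoechst, then high-content imaging scored LipidTOX pit count and integrated intensity per well and per cell.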

Assay [5] in a line: qHTS assay to identify small molecule HDAC inhibitors (AID 1259364). Also: top concentration of the series differs between compounds; nearly all actives have a fitted effect of over 45% in size. In outline: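 Homogeneous cell-based luminescent assay of endogenous class I/II HDAC activity; HCT-116 cells, 2 h compound exposure, 30 min HDAC-Glo development at RT.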
Assay [6] can be described thus: qHTS assay to identify small molecule HDAC inhibitors - cell viability counter screen (AID 1259365). Also: series mostly up to about 92 µM; nearly all actives have a fitted effect of over 50% in size. In outline:
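Measured quantity is CellTiter-Glo luminescence from wild-type HCT-116 cells after compound incubation of 2hr at 37C, 5% CO2; reagent developed 30min at room temperature.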

A short description of assay [7]: qHTS assay to identify small molecule agonists of the sonic hedgehog signaling (Shh) pathway - cell viability counter screen (AID 1259366). Also: nearly all actives have a fitted effect of over 50% in size. Also: potency is read from the fitted curve at half-maximal effect. The gist of the method:
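In quantitative high-throughput format, 3T3 Gli1-Luc cells were exposed to compounds for 24hr and multiplexed for viability using CellTiter-Fluor, incubated 1hr at 37C before the fluorescence read.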

The nature of assay [8]: qHTS assay to identify small molecule antagonists of the sonic hedgehog signaling (Shh) pathway - cell viability counter screen (AID 1259367). Also: nearly all actives have a fitted effect of over 55% in size. The gist of the method: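 NIH/3T3-derived Gli1-Luc reporter cells, 2,000/well, plated 4 hr before compound addition, then stimulated with conditioned medium for 24 hr at 37C. Viability measured in the same wells by CellTiter-Fluor fluorescence, reagent added at 23 hr for 1 hr.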

A short description of assay [9]: qHTS assay to identify small molecule agonists of the sonic hedgehog signaling (Shh) pathway (AID 1259368; calls by dose curve;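 also: NIH/3T3-derived 3T3Gli1-Luc cells carrying a stable Gli1-driven firefly luciferase reporter; series mostly up to about 92 µM; nearly all actives have a fitted effect of over 15% in size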). The gist of the method:
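Steps: seed 3T3 Gli1-Luc cells, incubate 4 hr at 37 C, pin-transfer compounds in DMSO alongside a positive control, incubate 24 hr, add luciferase detection reagent, wait 30 min at room temperature, read luminescence.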

Assay [10] in a line: qHTS assay to identify small molecule antagonists of the sonic hedgehog signaling (Shh) pathway (AID 1259369; calls by dose curve; also: nearly all actives have a fitted effect of over 45% in size; also: potency is read from the fitted curve at half-maximal effect). In outline:
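Inhibition of Shh signalling is measured as reduced Gli1-response-element firefly luciferase output in an NIH/3T3-derived stable reporter clone stimulated with conditioned medium for 24hr.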

A short description of assay [11]: qHTS assay to identify small molecule agonists of the androgen receptor (AR) signaling pathway in the presence of an antagonist - cell viability counter screen (AID 1259379).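 Also: MDA-kb2 human breast cancer cells carrying an MMTV luciferase reporter; series mostly up to about 92 µM; nearly all actives have a fitted effect of over 25% in size.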 In outline:
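Fluorescence from CellTiter-Fluor, added after 15 hr and read 1 hr later, gave cell viability. Cells were MDA-kb2 exposed to compounds (15 concentrations) in the presence of 3.0uM nilutamide at 37C, 0% CO2.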

A short description of assay [12]: qHTS assay to identify small molecule agonists of the estrogen receptor beta (ER-beta) signaling pathway - cell viability counter screen (AID 1259380). Also: nearly all actives have a fitted effect of over 30% in size. The gist of the method: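 Same-well viability counter screen. Cells: ER-beta-UAS-bla HEK293T, plated 6 hr before compound, in 2% charcoal-stripped FBS. Compound exposure 16 hr, 37C; viability by CellTiter-Glo luminescence after 30 min at room temperature.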

Assay [13] in a line: qHTS assay to identify small molecule antagonists of the estrogen receptor beta (ER-beta) signaling pathway - cell viability counter screen (AID 1259382). Also: series mostly up to about 92 µM; nearly all actives have a fitted effect of over 55% in size. The gist of the method: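 Following a 6 hr plating period, HEK293T cells carrying a UAS-driven beta-lactamase reporter under ER-beta control received compounds and 1nM E2 (final). After 16 hr at 37C and 2 hr substrate loading, CellTiter-Glo luminescence indicated viability.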

Assay [14] addresses Estrogen receptor (Homo sapiens) (UniProt P03372). Briefly: qHTS assay to identify small molecule agonists of the estrogen receptor alpha (ER-alpha) signaling pathway in the presence of an antagonist (AID 1259383; calls by dose curve; also: top concentration of the series differs between compounds; nearly all actives have a fitted effect of over 15% in size). The gist of the method:
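Cells are hormone-deprived for 5 days (charcoal-stripped FBS, no phenol red), plated for 24hr, spiked with 10.0nM ICI-182,780, then dosed at 15 concentrations. After 22hr at 37C, ONE-Glo luminescence reports ERE-luciferase activity.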

Assay [15] is described as follows: qHTS assay to identify small molecule agonists or antagonists of the thyroid stimulating hormone receptor (TSHR) signaling pathway - wild type cell line counter screen (AID 1259384; calls by dose curve). In outline: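 Wild-type Hek293 cells, 800/well, 18 h at 37C, then compound with Ro20-1724 for 30 min RT. cAMP by HTRF (cAMP-d2/anti-cAMP cryptate), 1 h RT, fluorescence read. 15 concentrations, triplicates.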

Assay [16] addresses Thyrotropin receptor (Homo sapiens) (UniProt P16473). Briefly: qHTS assay to identify small molecule antagonists of the thyroid stimulating hormone receptor (TSHR) signaling pathway (AID 1259385; calls by dose curve; also: nearly all actives have a fitted effect of over 20% in size). The gist of the method:
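TSHR-HEK293 cells (800/well) plated 18 h, then compounds with Ro20-1724 and TSH at 1.5 ng/mL final, 30 min at room temperature. cAMP quantified by HTRF (cAMP-d2/anti-cAMP-cryptate, 1 h); 15 concentrations in triplicate.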

The target in assay [17] is Androgen receptor (Homo sapiens) (UniProt P10275). The assay is described as follows: qHTS assay to identify small molecule antagonists of the androgen receptor (AR) signaling pathway using the MDA cell line in the presence of 0.5 nM R1881 (AID 1259243). Also: nearly all actives have a fitted effect of over 50% in size. In outline: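 Steps: seed MDA-kb2 cells, incubate 5 hr at 37C; pin-transfer compounds in DMSO; add R1881 to 0.5 nM final; incubate 16 hr; add ONE-Glo, wait 30 min at room temperature; read luminescence.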

The target of assay [18] is Estrogen receptor beta (Homo sapiens) (UniProt Q92731). The assay is described as follows: qHTS assay to identify small molecule agonists of the estrogen receptor beta (ER-beta) signaling pathway (AID 1259377; active = well fitted activation curve with a large enough effect in the signal ratio in the repeat runs, not every such curve was filed as active; the % refers to the signal ratio). The gist of the method:
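Reporter cells (HEK293T, ER-beta-UAS-bla) receive compounds or DMSO after a 6 hr pre-incubation. They then incubate 16 hr at 37C/5% CO2, and fluorescence from LiveBLAzer B/G substrate is measured after 2 hours at room temperature.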

Assay [19] shares this target. Briefly: qHTS assay to identify small molecule antagonists of the estrogen receptor beta (ER-beta) signaling pathway (AID 1259378; active = well fitted inhibition curve with a large enough effect in the signal ratio in the repeat runs, not every such curve was filed as active; the % refers to the signal ratio; also: potency is read from the fitted curve at half-maximal effect). In outline: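 ER-beta-UAS-bla HEK293T cells in 2% charcoal-stripped FBS medium treated with compound plus 1nM final 17-beta-estradiol for 16 hr at 37C. Beta-lactamase reporter read by FRET substrate fluorescence after 2 hours at room temperature.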

The target of assay [20] is Androgen receptor (Homo sapiens) (UniProt P10275). Briefly: qHTS assay to identify small molecule agonists of the androgen receptor (AR) signaling pathway in the presence of an antagonist (AID 1259381; calls by dose curve; also: nearly all actives have a fitted effect of over 15% in size). In outline:
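Cells are MDA-kb2 (human breast carcinoma, MMTV-luc, AR/GR responsive). Nilutamide is present at 3.0uM final throughout; compounds are added at 15 concentrations and incubated 16hr at 37C before ONE-Glo luminescence detection.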

Androgen receptor (Homo sapiens), sequence (P10275 whole entry, looked up): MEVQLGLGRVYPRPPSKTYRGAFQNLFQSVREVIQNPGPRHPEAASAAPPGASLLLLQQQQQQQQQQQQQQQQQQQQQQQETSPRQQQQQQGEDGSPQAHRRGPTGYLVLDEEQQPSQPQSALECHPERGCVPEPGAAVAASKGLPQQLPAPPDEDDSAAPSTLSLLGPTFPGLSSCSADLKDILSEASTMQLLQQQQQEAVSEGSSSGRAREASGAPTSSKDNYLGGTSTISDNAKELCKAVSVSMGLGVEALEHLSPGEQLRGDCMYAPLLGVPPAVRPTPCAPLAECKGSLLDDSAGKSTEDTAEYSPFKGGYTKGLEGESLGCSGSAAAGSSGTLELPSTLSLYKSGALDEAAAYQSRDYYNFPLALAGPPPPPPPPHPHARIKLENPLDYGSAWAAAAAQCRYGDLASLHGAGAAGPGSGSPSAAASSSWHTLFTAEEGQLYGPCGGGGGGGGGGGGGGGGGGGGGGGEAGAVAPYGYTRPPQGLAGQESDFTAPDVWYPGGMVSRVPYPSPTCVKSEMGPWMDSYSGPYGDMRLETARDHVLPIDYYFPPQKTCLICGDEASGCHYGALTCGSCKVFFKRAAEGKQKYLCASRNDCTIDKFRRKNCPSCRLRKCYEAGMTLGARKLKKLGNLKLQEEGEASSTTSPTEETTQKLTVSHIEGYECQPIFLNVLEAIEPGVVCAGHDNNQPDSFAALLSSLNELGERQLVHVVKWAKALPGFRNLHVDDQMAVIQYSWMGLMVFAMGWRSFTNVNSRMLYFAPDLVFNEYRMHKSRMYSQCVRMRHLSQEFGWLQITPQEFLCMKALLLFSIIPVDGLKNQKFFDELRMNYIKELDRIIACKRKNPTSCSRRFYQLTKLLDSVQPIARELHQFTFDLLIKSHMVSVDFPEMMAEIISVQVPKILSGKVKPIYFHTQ
Estrogen receptor (Homo sapiens), sequence (P03372 whole entry, looked up): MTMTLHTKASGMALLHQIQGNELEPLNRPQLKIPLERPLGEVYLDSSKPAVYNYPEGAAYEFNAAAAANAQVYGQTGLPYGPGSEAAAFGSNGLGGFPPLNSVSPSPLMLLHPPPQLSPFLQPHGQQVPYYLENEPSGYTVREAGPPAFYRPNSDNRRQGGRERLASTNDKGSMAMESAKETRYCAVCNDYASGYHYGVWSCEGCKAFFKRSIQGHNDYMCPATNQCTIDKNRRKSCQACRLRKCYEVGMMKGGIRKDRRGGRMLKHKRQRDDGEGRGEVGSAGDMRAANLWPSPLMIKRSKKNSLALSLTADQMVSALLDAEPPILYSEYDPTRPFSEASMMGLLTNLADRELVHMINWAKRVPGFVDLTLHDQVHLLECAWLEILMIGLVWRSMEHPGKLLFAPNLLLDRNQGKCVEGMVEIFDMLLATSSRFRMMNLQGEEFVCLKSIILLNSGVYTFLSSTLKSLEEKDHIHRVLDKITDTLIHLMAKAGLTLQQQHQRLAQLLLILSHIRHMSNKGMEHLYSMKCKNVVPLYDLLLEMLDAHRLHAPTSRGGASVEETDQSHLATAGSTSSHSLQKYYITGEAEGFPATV
Thyrotropin receptor (Homo sapiens), sequence (P16473 whole entry, looked up): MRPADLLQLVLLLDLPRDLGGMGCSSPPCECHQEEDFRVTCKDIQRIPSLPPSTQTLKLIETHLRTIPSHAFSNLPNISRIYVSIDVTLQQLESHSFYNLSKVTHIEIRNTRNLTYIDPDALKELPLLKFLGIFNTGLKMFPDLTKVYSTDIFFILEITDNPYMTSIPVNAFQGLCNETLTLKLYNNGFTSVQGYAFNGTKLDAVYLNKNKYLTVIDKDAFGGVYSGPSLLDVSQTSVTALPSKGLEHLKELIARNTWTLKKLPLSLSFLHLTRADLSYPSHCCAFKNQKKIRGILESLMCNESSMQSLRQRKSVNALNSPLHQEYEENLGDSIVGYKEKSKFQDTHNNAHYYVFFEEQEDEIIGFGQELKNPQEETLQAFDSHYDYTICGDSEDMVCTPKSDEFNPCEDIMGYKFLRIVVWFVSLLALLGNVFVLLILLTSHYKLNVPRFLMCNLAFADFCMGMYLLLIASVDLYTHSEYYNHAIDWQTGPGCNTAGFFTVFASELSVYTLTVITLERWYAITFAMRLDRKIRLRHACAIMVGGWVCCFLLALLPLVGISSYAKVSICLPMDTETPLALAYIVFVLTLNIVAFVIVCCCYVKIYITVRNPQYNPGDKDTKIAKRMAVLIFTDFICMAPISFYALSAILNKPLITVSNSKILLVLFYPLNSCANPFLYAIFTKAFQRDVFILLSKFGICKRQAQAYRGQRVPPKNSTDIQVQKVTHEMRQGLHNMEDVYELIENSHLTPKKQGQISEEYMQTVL
Estrogen receptor beta (Homo sapiens), sequence (Q92731 whole entry, looked up): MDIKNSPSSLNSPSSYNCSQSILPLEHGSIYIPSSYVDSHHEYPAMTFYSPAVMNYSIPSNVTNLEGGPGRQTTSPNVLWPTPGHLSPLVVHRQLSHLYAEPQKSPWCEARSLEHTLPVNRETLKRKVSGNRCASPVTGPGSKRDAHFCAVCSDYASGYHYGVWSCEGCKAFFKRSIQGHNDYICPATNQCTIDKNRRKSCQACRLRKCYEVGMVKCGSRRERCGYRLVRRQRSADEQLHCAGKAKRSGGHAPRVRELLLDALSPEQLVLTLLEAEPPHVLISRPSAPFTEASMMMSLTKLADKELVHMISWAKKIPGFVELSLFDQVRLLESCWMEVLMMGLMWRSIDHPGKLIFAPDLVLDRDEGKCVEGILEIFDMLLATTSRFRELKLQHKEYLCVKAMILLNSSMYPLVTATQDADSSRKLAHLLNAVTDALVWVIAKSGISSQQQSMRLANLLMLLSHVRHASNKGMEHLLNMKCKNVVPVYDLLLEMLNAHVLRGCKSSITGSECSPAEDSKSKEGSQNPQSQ

For the compound `CC(O)C(=O)O` (stereo not given), the Potency result in [1], in [2], in assay [3], in assay [5], in [7] and in assay [8] was “inactive” throughout. In addition, the Potency result in assay [10], in [11], in [12], in assay [13] and in [14] was “inactive” throughout. Moreover, the call in assay [4], in [6], in [9], in assay [15] and in assay [16] was inactive.

Regarding `Cc1cc(=O)n(-c2ccccc2)n1C`, the Potency result in assay [1], in assay [2], in [17], in [3], in assay [5] and in assay [7] was “inactive” each time. Moreover, the Potency result in [8], in assay [10], in assay [19], in assay [11], in [12] and in [20] was “inactive” each time. In addition, the Potency entry in assay [13] and in assay [14] was “inactive” each time. In addition, the compound was called inactive in assay [4], in [6], in assay [9] and in assay [18].

Consider `NC(N)=O`, for which the Potency entry in assay [1], in assay [2], in assay [3], in [5], in assay [19] and in assay [11] was “inactive” each time. Further, the Potency result in [12], in assay [13] and in assay [14] was “inactive” throughout. Further, the outcome in assay [4], in [6], in assay [9], in [18], in assay [15] and in [16] was inactive. Besides, the Potency was 23 µM (active) and inactive in [7]; 7.28 µM (active) and inactive and 68.6 µM (active) in assay [10].

Take `CC1(C)[C@@H]2CC[C@@]1(C)C(=O)C2`: the Potency result in assay [1], in assay [2], in assay [3], in [5], in assay [7] and in assay [8] was “inactive” each time. The Potency result in assay [10], in assay [19], in [11], in assay [12], in [13] and in assay [14] was “inactive” each time. Moreover, the result in [4], in [6], in assay [9], in assay [18], in assay [15] and in assay [16] was inactive.

On to `CCCN(CCC)S(=O)(=O)c1ccc(C(=O)O)cc1`, for which the Potency entry in assay [1], in [2], in assay [17], in assay [5], in [7] and in [10] was “inactive” throughout. Also, the Potency result in assay [19], in assay [11], in assay [12], in assay [20] and in assay [13] was “inactive” in each case. Further, the compound was called inactive in [4], in assay [6], in [9], in assay [18], in assay [15] and in assay [16].

For the compound `Cn1cc[nH]c1=S`, the Potency entry in assay [1], in assay [2], in [3], in [5], in assay [7] and in [10] was “inactive” in each case. Besides, the Potency entry in assay [11], in assay [12], in [13] and in assay [14] was “inactive” each time. Besides, the call in [4], in [6], in assay [9], in assay [18], in [15] and in assay [16] was inactive. Besides, the Potency in assay [19] was 43.2 µM (active) and inactive.

`CC(=O)Nc1nnc(S(N)(=O)=O)s1`: the Potency result in assay [1], in [2], in assay [3], in assay [5], in assay [7] and in assay [10] was “inactive” throughout. Besides, the Potency entry in assay [19], in assay [11], in assay [12], in [13] and in assay [14] was “inactive” throughout. For the same compound, the call in assay [4], in assay [6], in [9], in assay [18], in [15] and in assay [16] was inactive.
